{
  "source": "paper PMC5540273",
  "about": "(PLoS ONE, 2017);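 also: KINOMEscan kinase panel screen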",
  "data": [
    {"tested_on": "STK39", "conditions": "concentration: 1 μM, replicates: in singlicate; n = 1", "units": {"%Inh": "%"}, "values": [
      {"smiles": "CN1CCC(n2cnc(-c3ccc(F)cc3)c2-c2ccnc(NC3CCNCC3)n2)CC1", "note": "[SB-229482]", "%Inh": 47},
      {"smiles": "COc1cc2ncnc(Nc3ccc(OCc4ccccc4Br)c(Cl)c3)c2cc1OC.Cl", "note": "[GI261590]", "%Inh": 7},
      {"smiles": "CC(=O)Nc1n[nH]c2ncc(-c3ccccc3)cc12", "note": "[SB-548492]", "%Inh": 0},
      {"smiles": "CNc1nccc(-c2c(-c3ccc(F)cc3)ncn2C2CCN(C)CC2)n1", "note": "[SB-222903]", "%Inh": 0},
      {"smiles": "O=C(Nc1ccccc1F)NC1CCN(c2ccnc(Nc3ccc(F)cc3)n2)C1", "note": "(stereo not shown) [GSK1379722]", "%Inh": 29},
      {"smiles": "O=C(NCCCN1CCCC1=O)c1cnc(NCc2cc(Cl)ccc2Cl)nc1NC1CCNCC1", "%Inh": 0},
      {"smiles": "O=c1cc(N2CCOCC2)nc2n(Cc3cccc(Cl)c3)ccn12", "note": "[GSK2296823]", "%Inh": 11},
      {"smiles": "Nc1n[nH]c2nnc(-c3ccccc3)cc12", "note": "[SB-517389]", "%Inh": 13},
      {"smiles": "O=C(Nc1n[nH]c2nc(-c3ccco3)c(Br)cc12)c1ccc(CN2CCCC2)cc1.O=C(O)[C@H](O)[C@@H](O)C(=O)O", "note": "[SB-742352]", "%Inh": 0},
      {"smiles": "Nc1nc(-c2cccnc2)c(-c2ccnc3ccccc23)s1", "note": "[GW684083]", "%Inh": 0},
      {"smiles": "c1ccc(-c2ccc3c(-c4ccnc(Nc5ccc6c(c5)OCCO6)n4)cnn3n2)cc1", "note": "[GW818941]", "%Inh": 22},
      {"smiles": "Nc1nc(-c2ccc3c(N)n[nH]c3c2)cc(N2CCC[C@@H](C(=O)Nc3ccccc3)C2)n1.O=C(O)C(F)(F)F.O=C(O)C(F)(F)F", "note": "[GSK2288359]", "%Inh": 1},
      {"smiles": "COC(=O)c1cccc(NC(=O)NCCNc2ccnc(Nc3ccc(F)cc3)n2)c1", "note": "[GSK1379883]", "%Inh": 0}
    ]}
  ]
}
